Experimental data as given in PubChem BioAssay (Tox21).
Results filed as inconclusive are left out. Calls of active or inactive are those of the source. Calls follow the shape of the dose curve; as a rule, active = well fitted cell-killing curve with a large enough effect in the repeat runs; inconclusive = weak or mixed curves; inactive = no such curve, though single readings can be large or run the other way.

Assay: qHTS assay for identifying genotoxic compounds that show differential cytotoxicity against isogenic chicken DT40 cell lines with known DNA damage response pathways - Rad54/Ku70 mutant cell line (AID 743015); also: nearly all actives have a fitted effect of over 60% in size
Settings: DT40 Rad54/Ku70 mutant viability, CellTiter-Glo, 40 h; series mostly up to 66.8 µM; activity change, negative = cytotoxicity: at the top concentration
Source text: National Center for Advancing Translational Sciences [NCATS]
NIH Chemical Genomics Center [NCGC]
U.S. Environmental Protection Agency [EPA]
National Institutes of Environmental Health Sciences [NIEHS]
National Toxicology Program [NTP]
U.S. Food and Drug Administration [FDA]
DNA repair pathways play a critical role in cellular homeostasis by repairing DNA damage induced by endogenous processes and xenobiotics. Isogenic chicken DT40 cell lines deficient in different DNA repair pathways can be used to identify genotoxic compounds and aid in characterizing the nature of the DNA damage induced. Two DNA repair-deficient cell lines with disrupted genes, Rad54/Ku70 or Rev3, were used to screen the Tox21 10K compound library. Possible genotoxicity was based on the presence of a significant increase in cytotoxicity in one or more of the DNA repair-deficient cell lines compared to that observed in the parental DNA repair-proficient cell line. CellTiter Glo viability assay (Promega, Madison, WI) was used to measure cell viability in these cells after compound treatment. This assay includes the data from the Rad54/Ku70 mutant cell line.
Tox21 Assay Protocol Summary:
300 DT40 mutant cells in 5 uL/well were dispensed into white, solid-bottom 1536-well plates using a Multidrop Combi (ThermoFisher Scientific, Waltham, MA) dispenser. After the assay plates were incubated at 37 C/5% CO2 for approximately 0.5 hour, 23 nL of compounds dissolved in DMSO, positive controls or DMSO only was transferred into the assay plate by a pintool work station (Kalypsys, San Diego, CA). The assay plates were incubated at 37 C/5% CO2 for 40 hours. After 5 uL per well of CellTiter-Glo reagent was added into each well of the assay plates, the plates were incubated for 30 min at room temperature and the luminescence intensity of the plates was measured using a ViewLux (PerkinElmer, Shelton, CT) plate reader.
% is scaled to controls: 0 for no effect and ±100 for the full control effect; potency is read from the fitted curve at half-maximal effect.

Row | Structure (SMILES) | activity change, negative = cytotoxicity | Potency
1 | OCC1(CO)COC(C(Cl)(Cl)Cl)OC1 | 3.91% (inactive) | –
2 | CC[C@H](C)C(=O)O[C@H]1CCC=C2C=C[C@H](C)[C@H](CC[C@@H]3C[C@@H](O)CC(=O)O3)[C@H]21 | – | 11.9 µM (active)
3 | CC(C)(Oc1ccc(C2CCCc3ccccc32)cc1)C(=O)O (stereo not given) | 0.449% (inactive) | –
4 | N#Cc1nc(Cl)c(Cl)c(Cl)c1Cl | – | 1.54 µM (active)
5 | O=C(O)[C@H]1CN(C/C=C/P(=O)(O)O)CCN1 | 6.92% (inactive) | –
6 | OCCCNc1ccccc1 | 9.13% (inactive) | –
7 | O=C1c2c(O)cccc2[C@H]([C@@H]2O[C@H](CO)[C@@H](O)[C@H](O)[C@H]2O)c2cc(CO)cc(O)c21 | – | inactive
8 | O=S(=O)(O)CC(S)CS (stereo not given) | – | 3.76 µM (active)
9 | NC[C@H]1O[C@H](O[C@H]2[C@H](O)[C@@H](O[C@H]3O[C@H](CO)[C@@H](O)[C@H](N)[C@H]3O)[C@H](N)C[C@@H]2N)[C@H](N)C[C@@H]1O | 5.96% [at 30.7 µM] (inactive) | –
10 | O=C(CCN1CCC(c2ccccc2)C1)c1ccc2c(c1)OCCO2 (stereo not given) | – | 4.22 µM (active)
11 | C[N+](C)(C)CCOP(=O)(O)OP(=O)([O-])OC[C@H]1O[C@@H](n2ccc(N)nc2=O)[C@H](O)[C@@H]1O | – | inactive
12 | CNCCC=C1c2ccccc2CCc2ccccc21 | – | 11.9 µM (active)
13 | Cc1cc(N)c2ccccc2[n+]1CCCCCCCCCC[n+]1c(C)cc(N)c2ccccc21 | – | 2.85 µM (active)
14 | CC1CCCC(C)N1NC(=O)c1ccc(Cl)c(S(N)(=O)=O)c1 (stereo not given) | 2.41% [at 30.7 µM] (inactive) | –
15 | C=CC(N)CCC(=O)O (stereo not given) | 7.7% (inactive) | –
16 | CCN1CCCC1CNC(=O)c1cc(S(=O)(=O)CC)ccc1OC (stereo not given) | – | inactive
17 | NCc1cccc(C2CCN(C(=O)c3ccc(C#Cc4ccccc4F)o3)CC2)c1 | – | 17.2 µM (active)
18 | COc1ccc(/C=N/NC(=O)c2ccncc2)c(C(=O)O)c1OC | 7.18% (inactive) | –
19 | CN(C/C=C/c1ccccc1)Cc1cccc2ccccc12 | – | 26.6 µM (active)
20 | CN1CCN(c2ccccc2/C=C2\SCCN(c3ccc(Cl)c(Cl)c3)C2=O)CC1 | – | 5.45 µM (active)

Row | Structure (SMILES) | activity change, negative = cytotoxicity | Potency
21 | Cc1cc(Br)ccc1NC(=O)CCl | – | 1.54 µM (active)
22 | CC12CCC(C1)C(C)(C)C2=O (stereo not given) | 6.4% (inactive) | –
23 | CSCC[C@H](NC(=O)[C@H](Cc1ccc(OS(=O)(=O)O)cc1)NC(=O)[C@@H](N)CC(=O)O)C(=O)NCC(=O)N[C@@H](Cc1c[nH]c2ccccc12)C(=O)N[C@@H](CCSC)C(=O)N[C@@H](CC(=O)O)C(=O)N[C@@H](Cc1ccccc1)C(N)=O | – | inactive
24 | O=P(O)(O)OP(=O)(O)OP(=O)(O)O | -0.669% (inactive) | –
25 | CCCCCCCCCC(=O)NO | -17.3% (inactive) | –
26 | O=c1[nH]c(=O)n([C@H]2C[C@H](O)[C@@H](CO)O2)cc1/C=C/Br | 8.1% (inactive) | –
27 | CC(Cc1ccc(O)c(O)c1)C(C)Cc1ccc(O)c(O)c1 (stereo not given) | – | 15.4 µM (active)
28 | NCC(O)CC(=O)O (stereo not given) | 7.71% (inactive) | –
29 | CO/N=C(\C(=O)N[C@@H]1C(=O)N2C(C(=O)O)=C(CSc3cnns3)CS[C@H]12)c1csc(N)n1 | 9.05% (inactive) | –
30 | CCCCCCCCCCCCCC(=O)OCC(COP(=O)([O-])OCC[N+](C)(C)C)OC(=O)CCCCCCCCCCCCC (stereo not given) | 1.11% (inactive) | –
31 | CN(C)CCc1c[nH]c2ccc(Cn3cncn3)cc12 | 1.98% (inactive) | –
32 | C[N+]1(CCCCC[N+]2(C)CCCC2)CCCC1 | 6.02% (inactive) | –
33 | N[C@H](CO)C(=O)O | 0.78% (inactive) | –
34 | N#Cc1c(N(CC(=O)O)CC(=O)O)sc(C(=O)O)c1CC(=O)O | 6.48% (inactive) | –
35 | FC(F)(F)C(F)(F)C(F)(F)C(F)(F)C(F)(F)F | 0.0863% (inactive) | –
36 | C[C@H](NCCc1ccc(O)cc1)[C@H](O)c1ccc(O)cc1 | 6.61% (inactive) | –
37 | c1ccc(-c2ccc(C(c3ccccc3)n3ccnc3)cc2)cc1 (stereo not given) | – | 11.9 µM (active)
38 | O=C(O)c1cc2cc(Cc3cccnc3)ccc2o1 | 4.31% (inactive) | –
39 | CCC(C)(C)c1ccc(CC(C)CN2C[C@@H](C)O[C@@H](C)C2)cc1 (stereo not given in full) | – | 0.841 µM (active)
40 | CCSCC | -15.6% [at 95.1 µM] (inactive) | –
